Screening data: PubChem BioAssay, National Center for Advancing Translational Sciences (NCATS)
Cycloheximide cs – Cycloheximide Counterscreen for Small Molecule Inhibitors of Shiga Toxin; max response, %; AID 2314, 2010; 12% of 300,000 active; cell reporter, cycloheximide protein synthesis inhibition counterscreen; in the data active means max response mostly above about 13%, no sharp cut-off; inactive means mostly below about 14%; further: read at 38.3 µM for the half of the compounds with a filed dose
Lassa entry inh – qHTS for Inhibitors of binding or entry into cells for Lassa Virus; Lassa virus pseudotype entry inhibition, cell reporter; Potency, µM (titrated, usually from 37.9 µM), most hits filed as inhibitors; 1.2% of 300,000 active; calls by dose curve; tested in HEK293 cells; further: nearly all actives have a fitted effect of over 50% in size
Pf growth 96h – Primary qHTS for delayed death inhibitors of the malarial parasite plastid, 96 hour incubation | Potency, µM (doses to about 28.7 µM), most hits filed as inhibitors | P. falciparum luciferase reporter growth, 96 h | 6.9% of 320,000 active
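Two parasite generations (96 h, 37 C, 5% CO2) of compound exposure in infected erythrocytes (0.05% parasitemia, 2% hematocrit). Luciferase-reporter P. falciparum; decreased luminescence indicates inhibited growth, aimed at apicoplast-acting delayed death.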
Shiga toxin inh – A qHTS for Small Molecule Inhibitors of Shiga Toxin | Vero cells, Shiga toxin protein synthesis inhibition reporter | inhibition, % at 38.7 µM | 9.2% of 290,000 active | AID 2315, 2010; in the data active means inhibition mostly above about 28%, no sharp cut-off; inactive means mostly below about 43%
Pf growth 48h – Primary qHTS for delayed death inhibitors of the malarial parasite plastid, 48 hour incubation; P. falciparum luciferase growth in erythrocytes, 48 h; AID 504832, 2011; 5.9% of 310,000 active; Potency, µM (doses to about 28.7 µM), actives largely listed as inhibitors
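Cell-based growth assay: transgenic P. falciparum expressing firefly luciferase, cultured in red cells within RPMI 1640 containing 0.5% w/v Albumax, 24 mM bicarbonate and gentamycin. A drop in luciferase activity indicates inhibition.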
Marburg entry inh – qHTS for inhibitors of binding or entry into cells for Marburg Virus | Marburg virus pseudotyped entry inhibition, cell reporter | Potency, µM (series often up to 37.8 µM), hits mostly inhibitors | 1.8% of 300,000 active | AID 540276, 2011; calls by dose curve; tested in HEK293 cells
Numbers stand for hits; – = inactive; ? = inconclusive; · = no result shown; + = active, no number; ! = a repeat was not active; [ ] = another dose, or the depositor's remark. Compounds with a hit are over-represented: about 19% of the library has one in this group of screens. Unless noted, the call rests on the fitted dose curve; in most records, active means well fitted inhibition curve with a large enough effect; inconclusive means small, poorly fitted or top-dose-only effect, or another doubt; inactive means no such curve, though single readings can be large or run the other way.

SMILES	Cycloheximide cs	Lassa entry inh	Pf growth 96h	Shiga toxin inh	Pf growth 48h	Marburg entry inh
COc1ccc(/C=N/Nc2cc(C)nc3ccc(Br)cc23)cc1	–	?	0.47µM	–	0.26µM	4.5µM
CC(C)(C)c1ccc(C(=O)Nc2cccc3c(=O)[nH][nH]c(=O)c23)cc1	56	7.1µM	?	55	–	?
CCCCN1CC(O)=C(c2nc(-c3ccc(Br)cc3)cs2)C1=N	–	–	?	–	?	–
O=[N+]([O-])c1ccccc1/C=C\C=N\N1CCN(c2ccccc2)CC1	25	·	?	–	–	·
CC(=O)c1ccc(Nc2nc(NCCO)nc(OC(C(F)(F)F)C(F)(F)F)n2)cc1	–	–	–	–	–	–
CCOC(=O)N1CCN(c2ccc(S(=O)(=O)N3CCC(C)CC3)cc2[N+](=O)[O-])CC1	·	·	9.3µM	·	10µM	·
O=C(Nc1ccc2nc3n(c(=O)c2c1)CCCCC3)c1c(F)ccc([N+](=O)[O-])c1F	92	?	?	89	?	7.1µM
COc1ccc2nc(N3C(=O)CNC3=S)sc2c1	51	–	?	–	–	?
O=C(Nc1ccc2c(c1)CCC2)c1ccc(Br)o1	44.5	?	·	76.0	–	?
CC(C)(C)C1CCc2c(sc3ncn(N)c(=N)c23)C1 (centres undefined)	13	·	–	–	–	·
CC1Cc2nc(SCC(=O)Nc3ccc4c(c3)OCO4)n(Cc3ccccc3)c(=O)c2S1 (centres undefined)	56	–	–	83	2.3µM	–
CC(C)c1ccc(/C=N/NC(=O)C2CCCC2)cc1	80	·	?	88	–	·
Cc1ncc(CO)c(/C=N/NC(=O)c2ccc(O)cc2)c1O	–	–	?	–	2.1µM	–
Cc1ccc(NC(=O)CSc2nc3ccccc3nc2N2CCCC2)cc1	20.9	·	–	32.5	?	·
CCOc1ccc(N(CC(=O)NC2CCCCC2)C(=O)Cn2nnc(-c3ccc(C)o3)n2)cc1	–	·	–	–	–	–
COCn1c(COc2ccc3ccccc3c2)nc2ccccc21	22	–	–	77	–	?
CCOC(=O)c1oc2ccccc2c1CSc1nnnn1-c1ccccc1	–	–	·	–	–	–
Cc1ccc(NC(=O)NCc2cccn2Cc2ccccc2)cc1F	·	–	·	·	·	·
Cc1cccc(Nc2nnc(SCC(=O)NC(=O)Nc3ccc4c(c3)OCCO4)s2)c1	–	?	–	–	–	?
O=C(NN1C(=O)NC2(CCCCC2)C1=O)c1cc2ccccc2o1	·	·	?	·	–	·
COc1ccc(-c2noc(-c3cccnc3NCc3ccco3)n2)cc1	·	–	·	·	·	–
Cc1cc(C)c(NC(=S)N(CCCN2CCN(C)CC2)Cc2cccs2)c(C)c1	–	–	10.4µM	–	–	?
CC(C)(C)CN1CCC(Oc2cccc(C(=O)N3CCNC(=O)C3(C)C)c2)CC1	–	?	11.7µM	–	–	–
COc1ccc(SCCN2CC[C@@H](C)CCC2=O)cc1	·	·	–	·	–	·
CC(C)(C)S(=O)(=O)c1cnc2c(S(=O)(=O)c3ccccc3)cnn2c1N	–	–	–	–	?	?
SMILES	Cycloheximide cs	Lassa entry inh	Pf growth 96h	Shiga toxin inh	Pf growth 48h	Marburg entry inh
O=C(CCNC(=O)c1ccco1)NCCN1C(=O)S/C(=C\c2ccc(F)cc2)C1=O	·	·	–	·	–	·
CC(=O)Nc1sc2c(c1C(=O)N1CCOCC1)CCCCC2	–	–	12µM	–	–	?
Cc1cc(=O)[nH]c(SCc2cccc3ccccc23)n1	–	–	3.7µM	–	–	?
COc1cc(OC)c2c(-c3ccccc3)cc(=O)oc2c1C(CCN1CCCCC1)c1ccc2c(c1)OCO2 (centres undefined)	–	·	9.3µM	–	?	·
Cc1ccc(N(C)S(=O)(=O)c2cccc(C(=O)Oc3ccc4c(C)cc(=O)oc4c3)c2)cc1	–	–	–	–	–	–
N#Cc1ccc(C23CC4(C2)[C@H](CN(CC2CCCCC2)[C@@H]4c2ccccc2)C3c2ccc(Cl)nc2)cc1 (some centres undefined)	–	·	?	–	?	·
CCOc1ccc(C(=O)N2CCCC(c3nc(-c4ccc(C)o4)no3)C2)cc1 (centres undefined)	–	–	?	–	–	–
COc1cccc(-c2nnn(CC(C)=O)n2)c1	53	–	?	+	–	–
Cc1ccc(C(=O)Nc2sc3c(c2C(=O)O)CCCC3)o1	52	·	–	68	–	·
COc1ccc(O[C@H]2C=C[C@@H](c3ccccc3)O[C@H]2COC(=O)CCC(C)=NO[C@H](C)CN2CCCc3nc(C)c(C)cc32)cc1	·	·	·	·	·	–
O=C(NCCc1csc(-c2cccnc2)n1)c1cccc(Cl)c1	–	–	–	–	–	·
COc1cccc(NC(=S)Nc2ccc(Br)cc2Cl)c1	19.6	–	–	–	–	–
COc1ccc(C(C(=O)NCCC(C)C)N(CCN2CCOCC2)C(=O)Cn2nnc3ccccc32)c(OC)c1 (centres undefined)	–	–	5.2µM	–	?	–
COc1ccc(Br)cc1CN(C)C(=O)c1ccncc1	–	·	–	–	–	·
Cc1cc(OCC(=O)OCC(=O)NCc2ccc3c(c2)OCO3)ccc1Cl	·	·	–	·	–	·
O=C(Nc1ccc(Cl)c(Cl)c1)c1ccco1	48	–	–	50	–	–
Nc1nc2ccc(Cc3ccncc3)cc2s1	20	–	–	78	–	–
COc1cc(/C=N/n2nnnc2N)ccc1OC(C)C	–	–	–	–	–	?
COc1ccccc1OCC(=O)Nc1oc(-c2ccccc2)c(-c2ccccc2)c1C#N	–	–	·	–	–	–
CCN(CC)CCN(C(=O)/C=C/c1cccs1)c1nc2ccc(Cl)cc2s1	–	·	?	–	?	·
